Screening data from PubChem BioAssay.
FECH block: blocks human mitochondrial ferrochelatase activity; P22830; actives 3.3% (n = 20,000); purified FECH, Ni-mesoporphyrin absorbance 550 nm; calls only at 10 µM (by protocol); AID 1671448;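 active means enzyme reaction rate more than 3 SD below the solvent-only control wells on the same plate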;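 further: lower slope than DMSO wells means FECH inhibition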
Target sequence (P22830 whole entry, looked up): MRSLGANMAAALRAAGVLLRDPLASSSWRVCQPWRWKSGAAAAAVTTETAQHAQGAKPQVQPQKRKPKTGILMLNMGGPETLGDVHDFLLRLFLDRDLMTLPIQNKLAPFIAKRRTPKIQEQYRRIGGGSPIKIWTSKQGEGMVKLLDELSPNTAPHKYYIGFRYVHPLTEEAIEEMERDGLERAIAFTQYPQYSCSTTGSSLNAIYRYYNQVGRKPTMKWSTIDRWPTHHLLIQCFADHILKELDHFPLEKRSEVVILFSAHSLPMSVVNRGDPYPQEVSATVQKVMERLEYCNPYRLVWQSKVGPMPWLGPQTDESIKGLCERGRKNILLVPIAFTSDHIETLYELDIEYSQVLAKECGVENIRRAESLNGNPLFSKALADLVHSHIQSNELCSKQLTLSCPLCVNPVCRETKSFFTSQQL
Numbers without * were called inactive; i = inactive; + = active, no number. The sample as a whole holds a higher share of hits than the screen did.

SMILES | FECH block
COc1cccc(N2CCN(C(=O)c3nc4ccccc4n(C)c3=O)CC2)c1 | +
CCOc1ccccc1NC(=O)CN1CCCN(Cc2ccc(OC)cc2)S1(=O)=O | i
CCCc1c(C)nc2ncnn2c1Sc1ccc(NC(=O)c2cccc(OC)c2)cc1 | i
CC(C)(C)c1cc(CNC(=O)CCc2nc3ccc(F)cc3[nH]2)[nH]n1 | i
CCc1ccc(NCc2cc(=O)n3[nH]c(NCc4ccccc4)nc3n2)cc1 | i
CN(Cc1ccccc1)S(=O)(=O)c1cc(-c2ccc(=O)[nH]n2)ccc1Cl | i
CCc1ncc2c(n1)CN(C(=O)CC1CC(C)(C)NC(C)(C)C1)C2 | i
CCc1c(C)nc2ncnn2c1Sc1ccc(NC(=O)Nc2ccc(OC)c(OC)c2)cc1 | i
Cc1ccc2cc(-c3noc(CCC(=O)N4CCC(C)CC4)n3)c(=O)[nH]c2c1 | i
CNC(=O)c1cccc(S(=O)(=O)NC(C)C2=CCCN(C)C2)c1 (stereo not given) | i
CN1CCN(c2ccc(-c3ccccc3)nn2)CC1C(=O)O (stereo not given) | i
Cc1ccn2c(=O)cc(COc3cccc(NC(=O)CN4C(=O)c5ccccc5C4=O)c3)nc2c1 | i
CCc1ccccc1NS(=O)(=O)c1cc(N2C(=O)CCS2(=O)=O)ccc1OC | i
CCCC1COCCN1C(=O)Cc1ccc(-n2cnnn2)cc1 (stereo not given) | i
CC(C)n1cnc2nc(CSc3ccccc3NC(=O)c3ccc(Br)cc3)cc(=O)n21 | i
CCc1cc(Sc2ccc(NC(=O)c3ccccc3Cl)cc2)n2ncnc2n1 | i
CCC(=O)Nc1ccccc1-c1nnc(SC(C)C(=O)Nc2ccccc2CC)[nH]c1=O (stereo not given) | i
CC(=O)Nc1ccc(S(=O)(=O)Nc2nc3n(n2)C(c2ccc(F)cc2)C=C(c2ccccc2)N3)cc1 (stereo not given) | i
CCCc1cc(Sc2ccc(NC(=O)c3ccc(C)cc3)cc2)n2ncnc2n1 | i
Cc1nc2c(c(NCCc3nccc(-c4ccccc4)n3)n1)CCNC2 | i
O=C(c1ccc2c(c1)CCCO2)N1CCCC(c2cc(=O)[nH]cn2)C1 (stereo not given) | i
Cc1ccccc1NCc1cc(=O)n2[nH]c(-c3ccccc3C)nc2n1 | +
CCc1cc(C(=O)NCc2cc(C)cc3c(C)c(CC)[nH]c23)n(C)n1 | +
COc1ccc(-c2c(NCc3ccccc3)oc3c2c(=O)n(C)c(=O)n3C)cc1 | i
COc1cccc(CNC(=O)CSc2cc(Oc3cc(C)cc(C)c3)ncn2)c1OC | +
SMILES | FECH block
CN1CCN(C(=O)c2cc3n(n2)CCN(C(=O)C2(C)CCCO2)C3)CC1 (stereo not given) | i
Cc1ccc(CN2CCCN(CC(=O)Nc3ccc(C)cc3C)S2(=O)=O)cc1 | i
CCc1cccc(C)c1NC(=O)CN1CCN(Cc2ccccc2C)S1(=O)=O | i
O=C1CC2(CCN(C(=O)C/C=C/c3ccccc3)CC2)CN1 | i
COc1ccccc1C1CCN(C(=O)CCC(=O)NC2CCCC2)CC1 | i
Cc1nc(C(C)C)cc(N2CCCC(OCc3ccccn3)C2)n1 (stereo not given) | i
Cc1cc(C)cc(C(=O)Nc2ccc(Nc3nc(C)cc(N(C)C)n3)cc2)c1 | +
CCN1CCN(c2nc(Nc3ccc(C)c(C)c3)c3cnn(-c4ccccc4)c3n2)CC1 | i
Cc1ccc(C)c(NC(=O)CN2CCCN(Cc3cccc(F)c3)S2(=O)=O)c1 | i
COc1cccc(-c2cc(N3CCN(S(=O)(=O)c4ccccc4)CC3)ncn2)c1 | +
CCc1c(C)nc2ncnn2c1Sc1ccc(NC(=O)c2cccc(OC)c2)cc1 | i
CCOc1ccc(CC(=O)Nc2cc(C)nn2-c2ncnc3c2cnn3-c2ccc(Cl)cc2)cc1 | +
Cc1ccc(C2=CC(c3ccccc3Cl)n3nc(NC(=O)c4ccccc4)nc3N2)cc1 (stereo not given) | i
C/C=C(\C)c1c(-c2ccccc2)ncn1CCN1CCCC(CO)C1 (stereo not given) | i
Cc1cc(N2CCOCC2)nc(N2CCN(S(=O)(=O)c3ccc(Oc4ccccc4)cc3)CC2)n1 | i
CCC(=O)Nc1nc2n(n1)C(c1ccccc1)C=C(c1ccc(Cl)cc1)N2 (stereo not given) | i
CS(=O)(=O)c1ccc(CN2CCN(Cc3ccccc3CO)CC2)cc1 | i
Cc1ccc(S(=O)(=O)NCc2nc3cccnc3n2C2CCCC2)cc1 | +
c1ccc(Nc2nc(N3CCCC3)nc3c2cnn3-c2ccccc2)cc1 | i
CCc1nc2nc(C)c(NC(=O)Nc3ccc4c(c3)OCCO4)c(=O)n2[nH]1 | i
COCCNC(=O)c1[nH]cnc1C(=O)NC1CCCCC1 | i
CCc1ccc(S(=O)(=O)NCCn2c(C(F)(F)F)nc3cccnc32)cc1 | i
CCc1nc2nc(C)c(NC(=O)Nc3cccc(C(F)(F)F)c3)c(=O)n2[nH]1 | i
Cn1c(=O)c(C(=O)N2CCN(C3CCCCC3)CC2)nc2ccccc21 | i
Cc1nc(CCC(=O)N2Cc3cnn(Cc4ccc(F)cc4)c3C2)n[nH]1 | i
CCc1ccc2c(c1)-c1ccccc1S(=O)(=O)N2CC(=O)Nc1ccc(F)cc1 | +
COc1ccc(N2C(=O)CCS2(=O)=O)cc1S(=O)(=O)N1CCN(c2ccccc2F)CC1 | i
CCOc1ccc(Nc2nc(N3CCCC3)nc3c2cnn3-c2ccccc2)cc1 | i
Cc1noc(CN(C)C(=O)CSc2ccncc2)n1 | i
